The source made the active and inactive calls. The rule behind the calls is not given here.

Protein kinase 7 (PK7), Plasmodium falciparum 3D7 (PF3D7_0213400), sequence (Q7YTF7 1-343): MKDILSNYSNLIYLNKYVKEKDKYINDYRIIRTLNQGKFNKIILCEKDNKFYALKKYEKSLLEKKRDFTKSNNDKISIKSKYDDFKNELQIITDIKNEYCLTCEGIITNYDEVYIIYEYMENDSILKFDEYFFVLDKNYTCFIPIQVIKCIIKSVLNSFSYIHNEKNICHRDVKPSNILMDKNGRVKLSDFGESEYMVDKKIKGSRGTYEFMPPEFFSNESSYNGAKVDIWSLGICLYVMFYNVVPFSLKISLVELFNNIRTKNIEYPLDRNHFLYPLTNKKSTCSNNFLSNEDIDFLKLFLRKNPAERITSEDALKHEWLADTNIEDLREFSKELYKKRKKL

The assay addresses Protein kinase 7 (PK7), Plasmodium falciparum 3D7 (PF3D7_0213400) (UniProt Q7YTF7). Briefly: inhibition of Plasmodium PK7 catalytic activity – biochemical, TCAMS antimalarial set, Kinase-Glo luminescence (AID 1159587). The settings on record: recombinant PfPK7, Kinase-Glo ATP depletion luminescence.
As for `CC[C@@H]([C@@H](Cc1cc2ccccc2s1)C(=O)N[C@@H](CCCCNC(=O)OCc1ccccc1)C(=O)Nc1ccccn1)N(O)C=O`, the outcome was inactive. For the compound `CC(C)(C)c1ccc(C(=O)N2CCC3(CC2)C(=O)N(CC(=O)NCC2CCCO2)CN3c2ccccc2)cc1` (stereo not given), the result was inactive. `NC(=O)c1cccc(CNC(=O)NC[C@H]2CN(Cc3ccc(Cl)c(Cl)c3)CCO2)c1`: the outcome was inactive. As for `Cc1cc(Nc2cccc(Cl)c2)nc2ccc(NC(=O)c3ccc(=O)[nH]c3)cc12`, the result was inactive. As to `COc1ccc(NC(=O)Nc2ccc(-c3cccc(-c4nc5c(C)cccc5[nH]4)c3)cc2)cc1`, the outcome was inactive. For `CN(C)CCN(Cc1ccccc1-c1ccc(CNCCc2ccccc2)cc1)C(=O)NC1CCCCC1` the value was “inactive”; for `CN1CCC(N(Cc2ccc(-c3ccc(C(F)(F)F)cc3)nc2)C(=O)Cn2c(CCc3cccc(F)c3F)cc(=O)c3ccccc32)CC1`, “inactive”. Consider `CC(c1cccc(S(=O)(=O)NCc2cccc(C(F)(F)F)c2)c1)N1CCC(N2CCCCC2)CC1` (stereo not given), for which the result was inactive.

With `CCCn1c(Sc2ccc(C#N)c([N+](=O)[O-])c2)nnc1-c1ccc(OC)cc1`, the outcome was inactive. For `CCOC(=O)C(C(C)=O)C(c1ccccc1)C(C(C)=O)C(=O)OCC` (stereo not given) the value was “inactive”; for `FC(F)(F)c1ccc2nc(-c3cccc(-c4ccc(CNCCc5ccncc5)cc4)c3)[nH]c2c1`, “inactive”; for `CC(C)c1nc(N2CCN(C(=S)NCc3ccccc3)CC2)c(C#N)c2c1COC(C)(C)C2`, “inactive”. For `O=C(NCCc1ccc(Cl)c(Cl)c1)[C@@H]1CCCN1C(=O)c1ccc(O)c(-c2ccc(Cl)c(Cl)c2)c1`, the outcome was inactive. Regarding `NCC1CCCN1Cc1cccc(-c2ccc(-c3nc4ccc(C(F)(F)F)cc4[nH]3)s2)c1` (stereo not given), the result was inactive. With `CN(CCCNc1ccc(C(=O)Nc2ccc(C(F)(F)F)cc2)cc1[N+](=O)[O-])Cc1ccccc1`, the result was inactive. As for `Cc1ccc(-c2cc(C(=O)Nc3ccc(S(=O)(=O)N4CCCCC4C)cc3)[nH]n2)c(O)c1` (stereo not given), the result was inactive.

As for `COc1ccccc1-c1cccc(Nc2c(Nc3ccc(Cl)cc3)c(=O)c2=O)c1`, the outcome was inactive. The result for `O=C(Nc1cccnc1)c1cc(-c2cc(Cl)ccc2O)n[nH]1` reads “inactive”. For `Cc1ccc(NC(=O)c2ccc(CN3CCCN(CC4CCCCC4)CC3)cc2)cc1C` the value was “inactive”. For `Cc1cc(N2CCN(C(=O)OC(C)(C)C)CC2)ccc1N` the value was “inactive”; for `O=C1CSc2ccc(CNC3CCN(CCc4c(F)cnc5ccc(F)cc45)CC3)nc2N1`, “inactive”; for `CCN(CC)CCOc1c(Cl)cc(Cl)cc1CNCCCNc1cc(=O)c2ccccc2[nH]1`, “inactive”. As to `Cc1cc(NC(=O)NCCN2CCC(NS(=O)(=O)c3ccc(Br)cc3)C2)c2ccccc2n1` (stereo not given), the result was inactive. The result for `Cc1cc(N[C@@H](Cc2ccccc2)C(=O)Nc2ccccc2)nc(NCCc2cccnc2)n1` reads “inactive”; that for `COc1ccc(C2CCN(CCCNC(=O)c3ccc(NC(=O)c4ccc(Cl)cc4)cc3)CC2)c(OC)c1`, “inactive”. On to `COc1ccccc1CCNc1nc(C)cc(N[C@@H](Cc2ccccc2)C(=O)NCCCOC(C)C)n1`, for which the result was inactive. With `Cc1ccccc1C(O)CNc1ccnc(Nc2cccc(C#N)c2)n1` (stereo not given), the outcome was inactive.

Regarding `COc1cc2nc(Nc3ccc(C)cc3)nc(Nc3ccc(C)cc3)c2cc1OC`, the result was inactive. As for `CC(CCCCC(=O)Nc1ccc(CC(C)NCCc2cccc(Cl)c2)cc1)NCCc1cccc(Cl)c1` (stereo not given), the result was inactive.

Take `CCc1cn2c3c(cc(C(=O)N[C@@H](Cc4ccccc4)[C@H](O)CN[C@@H](C)CC)cc13)N(C)S(=O)(=O)CC2`: the result was inactive.

For the compound `CCOc1ccc(NC(=O)c2ccc(CN3CCCN(Cc4cccc(O)c4)CC3)cc2)cc1`, the outcome was inactive. For `Cc1cccc2[nH]c(-c3ccc(-c4ccc(CN5CCC(C(N)=O)CC5)cc4)s3)nc12` the value was “inactive”; for `CN(Cc1cc(C(F)(F)F)cc(C(F)(F)F)c1)C(=O)C(Cc1ccc(F)cc1)C1CCCNC1` (stereo not given), “inactive”. The result for `Cc1cccc2[nH]c(-c3cccc(-c4cccc(NC(=O)c5ccncc5)c4)c3)nc12` reads “inactive”; that for `Oc1c(Cl)cc(-c2ccccc2)cc1CNC1CCCCC1`, “inactive”. For `NC(N)=Nc1nc(-c2cccc(NC(=O)NCc3ccc(OC(F)(F)F)cc3)c2)cs1` the value was “inactive”; for `C=CCc1cccc(CN2CCC(c3cc(=O)[nH]c(-c4ccccn4)n3)CC2)c1O`, “inactive”. With `O=C(NCc1cccc(Cl)c1)c1ccc(CNC2CCN(Cc3ccccc3)CC2)cc1`, the outcome was inactive. Take `CS(=O)(=O)N(c1ccc(F)cc1)c1cc(C(=O)N[C@@H](Cc2ccccc2)[C@H](O)CNCc2cccc(C(F)(F)F)c2)cc(N2CCCC2=O)c1`: the result was inactive. For `Cc1ccc(S(=O)(=O)c2nc(S(=O)(=O)c3ccccc3)sc2NCC2CCCO2)cc1` (stereo not given) the value was “inactive”.

Source of the values: PubChem BioAssay.
